biological target: PUM1 PUF domain R3-EFT (Homo sapiens, UniProt Q14671 828-1176, C935E;R936F;Q939T); test: yeast three-hybrid, YBZ-1, SC-Leu-His + 0.5 mM 3-AT, 4 days; conditions: tags: N-Gal4 AD-HA kept; label: inside an RPR1-promoter hybrid RNA with tandem MS2 sites; ssRNA
Summary of the method: (§1)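 Each repeat of the Pumilio-1 PUF domain was randomized at its three base-contacting residues, and these libraries were co-expressed from a centromeric plasmid with matching RNA elements in strain YBZ-1. After four days on SC-Leu (input) or SC-Leu-His + 0.5 mM 3-AT (selection), the repeat regions were PCR-amplified and Illumina-sequenced. The interaction score compares variant frequency between input and selection as a log change, computed in log2 with a pseudocount of 1 for absent variants.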

| Sequence | binding signal |
| --- | --- |
| GGCUAGAACUAGUGGAUCCCCCGGCGCCCGGCGGCUCGAGCCCGGGUAAGUGUAAAUAGUCUGCAUGCCGCCGGGCGCCAUGCCUGCAGGUCGACUCUAGAAAACAUG | 4.71 log2 enrichment (interaction score) |
| GGCUAGAACUAGUGGAUCCCCCGGCGCCCGGCGGCUCGAGCCCGGGUAAGUGUAAUUAGUCUGCAUGCCGCCGGGCGCCAUGCCUGCAGGUCGACUCUAGAAAACAUG | 2.45 log2 enrichment (interaction score) |
| GGCUAGAACUAGUGGAUCCCCCGGCGCCCGGCGGCUCGAGCCCGGGUAAGUGUAAGUAGUCUGCAUGCCGCCGGGCGCCAUGCCUGCAGGUCGACUCUAGAAAACAUG | 3.92 log2 enrichment (interaction score) |

biological target: PUM1 PUF domain R4-ANS (Homo sapiens, UniProt Q14671 828-1176, N971A;H972N;Q975S); test: as above; conditions: tags: N-Gal4 AD-HA kept; label: inside an RPR1-promoter hybrid RNA with tandem MS2 sites; ssRNA
Summary of the method: as §1

| Sequence | binding signal |
| --- | --- |
| GGCUAGAACUAGUGGAUCCCCCGGCGCCCGGCGGCUCGAGCCCGGGUAAGUGUAUAUAGUCUGCAUGCCGCCGGGCGCCAUGCCUGCAGGUCGACUCUAGAAAACAUG | 2.51 log2 enrichment (interaction score) |
| GGCUAGAACUAGUGGAUCCCCCGGCGCCCGGCGGCUCGAGCCCGGGUAAGUGUACAUAGUCUGCAUGCCGCCGGGCGCCAUGCCUGCAGGUCGACUCUAGAAAACAUG | 2.23 log2 enrichment (interaction score) |
| GGCUAGAACUAGUGGAUCCCCCGGCGCCCGGCGGCUCGAGCCCGGGUAAGUGUAAAUAGUCUGCAUGCCGCCGGGCGCCAUGCCUGCAGGUCGACUCUAGAAAACAUG | 2.16 log2 enrichment (interaction score) |

biological target: PUM1 PUF domain R1-RLM (Homo sapiens, UniProt Q14671 828-1176, S863R;R864L;Q867M); test: as above; conditions: tags: N-Gal4 AD-HA kept; label: inside an RPR1-promoter hybrid RNA with tandem MS2 sites; ssRNA
Summary of the method: as §1

| Sequence | binding signal |
| --- | --- |
| GGCUAGAACUAGUGGAUCCCCCGGCGCCCGGCGGCUCGAGCCCGGGUAAGUGUAAAUUGUCUGCAUGCCGCCGGGCGCCAUGCCUGCAGGUCGACUCUAGAAAACAUG | 3.95 log2 enrichment (interaction score) |
| GGCUAGAACUAGUGGAUCCCCCGGCGCCCGGCGGCUCGAGCCCGGGUAAGUGUAAAUCGUCUGCAUGCCGCCGGGCGCCAUGCCUGCAGGUCGACUCUAGAAAACAUG | 3.34 log2 enrichment (interaction score) |
| GGCUAGAACUAGUGGAUCCCCCGGCGCCCGGCGGCUCGAGCCCGGGUAAGUGUAAAUGGUCUGCAUGCCGCCGGGCGCCAUGCCUGCAGGUCGACUCUAGAAAACAUG | 1.69 log2 enrichment (interaction score) |

biological target: PUM1 PUF domain R4-GCC (Homo sapiens, UniProt Q14671 828-1176, N971G;H972C;Q975C); test: as above; conditions: tags: N-Gal4 AD-HA kept; label: inside an RPR1-promoter hybrid RNA with tandem MS2 sites; ssRNA
Summary of the method: as §1

| Sequence | binding signal |
| --- | --- |
| GGCUAGAACUAGUGGAUCCCCCGGCGCCCGGCGGCUCGAGCCCGGGUAAGUGUAUAUAGUCUGCAUGCCGCCGGGCGCCAUGCCUGCAGGUCGACUCUAGAAAACAUG | 3.64 log2 enrichment (interaction score) |
| GGCUAGAACUAGUGGAUCCCCCGGCGCCCGGCGGCUCGAGCCCGGGUAAGUGUACAUAGUCUGCAUGCCGCCGGGCGCCAUGCCUGCAGGUCGACUCUAGAAAACAUG | 1.75 log2 enrichment (interaction score) |
| GGCUAGAACUAGUGGAUCCCCCGGCGCCCGGCGGCUCGAGCCCGGGUAAGUGUAAAUAGUCUGCAUGCCGCCGGGCGCCAUGCCUGCAGGUCGACUCUAGAAAACAUG | 1.5 log2 enrichment (interaction score) |

biological target: PUM1 PUF domain R4-VPA (Homo sapiens, UniProt Q14671 828-1176, N971V;H972P;Q975A); test: as above; conditions: tags: N-Gal4 AD-HA kept; label: inside an RPR1-promoter hybrid RNA with tandem MS2 sites; ssRNA
Summary of the method: as §1

| Sequence | binding signal |
| --- | --- |
| GGCUAGAACUAGUGGAUCCCCCGGCGCCCGGCGGCUCGAGCCCGGGUAAGUGUAUAUAGUCUGCAUGCCGCCGGGCGCCAUGCCUGCAGGUCGACUCUAGAAAACAUG | 3.26 log2 enrichment (interaction score) |
| GGCUAGAACUAGUGGAUCCCCCGGCGCCCGGCGGCUCGAGCCCGGGUAAGUGUACAUAGUCUGCAUGCCGCCGGGCGCCAUGCCUGCAGGUCGACUCUAGAAAACAUG | 1.62 log2 enrichment (interaction score) |
| GGCUAGAACUAGUGGAUCCCCCGGCGCCCGGCGGCUCGAGCCCGGGUAAGUGUAAAUAGUCUGCAUGCCGCCGGGCGCCAUGCCUGCAGGUCGACUCUAGAAAACAUG | 1.54 log2 enrichment (interaction score) |

Source: paper PMC8384837, “Expanding the binding specificity for RNA recognition by a PUF domain”
